Results: the supplement of paper PMC12350171
Structures can show the parent of a compound that is named as a salt. Values without a mark were called inactive.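 Rule for the calls: active = AUC significantly below DMSO controls by Student t-fit with adjusted P under 0.01; inactive = not significantly reduced.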

What follows are molecules tested on Haemophilus parainfluenzae (assay: growth AUC normalised to DMSO control (fraction of control); higher = less growth inhibition, active = hit call of the paper). Conditions: 20 µM.
Outline: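 For the AUC endpoint, growth curves were integrated by the trapezoidal rule up to the exponential-to-stationary transition and normalised to DMSO controls on the same plate. The curves came from OD578 readings taken hourly for 24 h, in three biological replicates. Pathogens had been passaged anaerobically twice and inoculated at an OD578 of 0.01 into pre-reduced mGAM plates carrying 20 μM compound and 1% DMSO, sealed with breathable membranes. Medium for Haemophilus parainfluenzae also contained hemin and NAD.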

Structure (SMILES) | growth AUC normalised to DMSO control
CC(=O)NCCCS(=O)(=O)O [Acamprosate calcium] | 0.988
N=C(N)NC(=O)c1nc(Cl)c(N)nc1N [Amiloride hydrochloride dihydrate] | 1.03
CC(C)(C)NC[C@H](O)c1ccc(O)c(CO)c1 [Levalbuterol hydrochloride] | 0.993
CC(C)(C)C(=O)OCOC(=O)[C@@H]1N2C(=O)[C@@H](NC(=O)[C@H](N)c3ccccc3)[C@H]2SC1(C)C [Pivampicillin] | 0.942
Clc1ccc(C(Cn2ccnc2)OCc2ccsc2Cl)c(Cl)c1 (configuration not stated) [Tioconazole] | 0.934
CN(C)[C@@H]1C(=O)C(C(=O)NCNCCCC[C@H](N)C(=O)O)=C(O)[C@@]2(O)C(=O)C3=C(O)c4c(O)cccc4[C@@](C)(O)[C@H]3C[C@@H]12 [Lymecycline] | 0.935
CCCCN1CCCCC1C(=O)Nc1c(C)cccc1C (configuration not stated) [Bupivacaine hydrochloride] | 0.967
CC(=O)NC[C@H]1CN(c2ccc(N3CCOCC3)c(F)c2)C(=O)O1 [Linezolid] | 0.582 (active)
COc1ccc(C(Cl)=C(c2ccc(OC)cc2)c2ccc(OC)cc2)cc1 [Chlorotrianisene] | 0.951
Nc1ccn([C@@H]2CS[C@H](CO)O2)c(=O)n1 [Lamivudine] | 0.999
CC1Cc2ccccc2N1NC(=O)c1ccc(Cl)c(S(N)(=O)=O)c1 (configuration not stated) [Indapamide] | 1.03
CN1CCN(C2=Nc3ccccc3Oc3ccc(Cl)cc32)CC1 [Loxapine succinate] | 0.969
COc1ccc(C2CNC(=O)C2)cc1OC1CCCC1 (configuration not stated) [Rolipram] | 0.952
COc1ccccc1N1CCN(CCCNc2cc(=O)n(C)c(=O)n2C)CC1 [Urapidil hydrochloride] | 0.979
Cc1ccnc(NS(=O)(=O)c2ccc(N)cc2)n1 [Sulfamerazine] | 0.994
CN(C)C(=O)C(CCN1CCC(O)(c2ccc(Cl)cc2)CC1)(c1ccccc1)c1ccccc1 [Loperamide hydrochloride] | 1

Structure (SMILES) | growth AUC normalised to DMSO control
CN[C@@H]1[C@H](O)[C@H](NC)[C@H]2O[C@@]3(O)C(=O)C[C@@H](C)O[C@H]3O[C@@H]2[C@H]1O [Spectinomycin dihydrochloride] | 0.117 (active)
CC(Oc1ccccc1)C(=O)N[C@@H]1C(=O)N2[C@@H]1SC(C)(C)[C@@H]2C(=O)O (some centres not stated) [Phenethicillin potassium salt] | 0.59 (active)
Cc1cc(=O)oc2cc(O)ccc12 [Hymecromone] | 1
COc1cc(NS(=O)(=O)c2ccc(N)cc2)nc(OC)n1 [Sulfadimethoxine] | 0.98
CN1CCC[C@@H]1CCO[C@](C)(c1ccccc1)c1ccc(Cl)cc1 [Clemastine fumarate] | 0.973
O=C(O)CCC(=O)Nc1ccc(S(=O)(=O)Nc2nccs2)cc1 [Succinylsulfathiazole] | 1.01
NC(=O)OCC(O)COc1ccc(Cl)cc1 (configuration not stated) [Chlorphensin carbamate] | 1.01
OC(CCN1CCCCC1)(c1ccccc1)C1CCCCC1 (configuration not stated) [Trihexyphenidyl-D,L hydrochloride] | 1.01
CCOC(=O)C1=C(COCCN)NC(C)=C(C(=O)OC)C1c1ccccc1Cl (configuration not stated) [Amlodipine] | 0.989
CS(=O)(=O)c1ccc([C@@H](O)[C@@H](CO)NC(=O)C(Cl)Cl)cc1 [Thiamphenicol] | 0.032 (active)
Nc1nc(=O)[nH]cc1F [Flucytosine] | 0.95
Cc1cc(-n2c(=O)[nH]c(=O)n(C)c2=O)ccc1Oc1ccc(SC(F)(F)F)cc1 [Toltrazuril] | 0.954
Clc1ccc(CCC(Cn2ccnc2)Sc2c(Cl)cccc2Cl)cc1 (configuration not stated) [Butoconazole nitrate] | 0.97
CCOC(=O)[C@H](CCc1ccccc1)N[C@@H](C)C(=O)N1Cc2ccccc2C[C@H]1C(=O)O [Quinapril hydrochloride] | 0.952
CNCCC(Oc1ccc(C(F)(F)F)cc1)c1ccccc1 (configuration not stated) [Fluoxetine hydrochloride] | 1
Oc1ccc(OCc2ccccc2)cc1 [Monobenzone] | 0.902
